The sample as a whole holds a higher share of hits than the screen did.
Pf Dd2 inh: qHTS Primary assay for Inhibitors of Plasmodium falciparum Dd2 growth in vitro; P. falciparum Dd2 growth, SYBR Green, 72 h; Potency, µM (series often up to 28.9 µM), most hits filed as inhibitors; 120,000 tested, 4.3% active; AID 1347417, 2020; active = well fitted inhibition curve with a large enough effect; note: nearly all actives have a fitted effect of over 65% in size
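Infected erythrocytes (Dd2, 0.3% parasitemia, 2.5% hematocrit final) are added to compound in RPMI-1640/Albumax II medium, grown 72 h at 37C in low oxygen, then lysed with saponin/Triton-X containing SYBR Green and read by fluorescence.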
Hits are given with their value; – = inactive; ! = not confirmed by another sample; [ ] = dose if it differs, or a comment.

SMILES	Pf Dd2 inh
O=C(c1ccoc1)N1CCC2(CC1)CC(N(C(=O)c1ccccc1)C1CC1)CCO2 (stereo unspecified)	–
CCN(CC)Cc1nc(C2(O)CCN(C)CC2)cs1	–
Cc1ncc2n1C(=O)N(C1CCN(Cc3ccsc3)CC1)C2	–
COc1cc(F)ccc1-c1ccnc2ncnn12	–
CCc1cc(N2CCC3(CC2)CC(c2ccccc2)C(=O)N3)nc(N(C)C)n1 (stereo unspecified)	–
Cc1cc(C)cc(C(=O)N2CCC(CC(=O)NCc3ccccc3)C2)c1 (stereo unspecified)	–
CCCC(=O)N1Cc2ccccc2NC(=O)C12CCNC2 (stereo unspecified)	–
O=C(NC1CCCCC1)NC1CCN(C(=O)N2CC3CC(C2)[C@H]2CCCC(=O)N2C3)CC1 (stereo partly specified)	–
O=C(NCCCn1ccnc1)c1ccc2nc(-c3ccc(F)cc3)cn2c1	–
O=C(Nc1ccc2ncnc(N3CCCCC3)c2c1)c1ccc(F)c(F)c1	–
COCCn1ncc(N2CCC(NC(=O)COc3ccc(F)cc3)CC2)cc1=O	–
FC(F)(F)c1ccc2nc([C@H]3CCN(C4CCCCC4)C3)[nH]c2c1	7.9µM
COc1cc(C2c3c(oc4ccc(C)cc4c3=O)C(=O)N2Cc2ccccc2)ccc1O (stereo unspecified)	–
CC(=O)NCCC(=O)N1Cc2ccccc2CC2(CCCN(CC3CCCC3)C2)C1 (stereo unspecified)	–
CC(=O)N1CCC(N2CCC[C@H]2c2nc(-c3ccc(-n4ccnc4)nc3)no2)CC1	–
CN(Cc1ccccn1)c1ccc(-c2nc(Cc3ccc(F)cc3)no2)cn1	–
CCc1ccc(C2CC(=O)Nc3c2c(C)nn3-c2nc(C)cc(C)n2)cc1 (stereo unspecified)	11µM
COC1C(=O)N(c2cccc(F)c2)C12CCN(C(=O)c1cnc(C)cn1)CC2 (stereo unspecified)	–
CCC(=O)N1CCc2cc(Br)cc(S(=O)(=O)CCC(=O)Nc3ccccc3C)c21	–
CCc1c(C)cc(C(=O)N[C@@H]2[C@@H](Cc3ccccc3)[C@H]3OCC[C@@H]23)c(=O)n1C	–
CN1C(=O)C(c2ccccc2)CC12CCN(C(=O)CO)CC2 (stereo unspecified)	–
COCCN1CC(CO)C2(CCN(C(=O)Cc3ccccc3C)CC2)C1 (stereo unspecified)	–
COc1ccc(NC2CCCN(C(=O)CCCS(N)(=O)=O)C2)cc1 (stereo unspecified)	–
CCOc1cc(CN2CCOc3ccc(C(=O)NCc4ccccc4F)cc3C2)ccc1O	–
CC(C)(C)OC(=O)N1CC(NCc2ccccn2)C1	–
SMILES	Pf Dd2 inh
COCCNC(=O)c1ccc(-n2c(-c3ccccc3)cc3c2CCCCC3)cc1	–
COCCNC(=O)[C@H]1C[C@H](Oc2ccccc2)CN1C(=O)NCC(C)C	–
Cc1c(-c2ccccc2)c(=O)oc2c(CN3CCN(C)CC3)c(O)ccc12	3.98µM
CC(=O)Nc1ccc(-c2c(C(C)C)nn(-c3cccc(F)c3)c2OC(C)=O)cc1	–
O=C(CC(c1ccccc1)c1ccccc1Cl)NCc1cc2n(n1)CCNC2 (stereo unspecified)	–
CC(=O)N1CCC(C(=O)N2CCC3(CC2)NC(=O)N(c2ccc(F)cc2)N3)CC1	–
CC(C(=O)N1CCC(c2n[nH]c(=O)n2-c2ccccc2)CC1)c1ccccc1 (stereo unspecified)	–
CCCOc1ccc(C(=O)Nc2sc3c(c2C(=O)OCC)CCCCC3)cc1	–
O=S(=O)(c1ccc(Cl)s1)N1CCC(n2cnnc2C2CC2)CC1	–
CN(C)C[C@@H]1CN(C)C[C@H]1NS(=O)(=O)c1cc(F)cc(F)c1	8.91µM
Cc1ccc(C(=O)NCc2nnc3c(-c4nc(C5CC5)no4)cccn23)cc1C	–
Cn1nc2n(c1=O)CCC(NC(=O)CCC1CCCCC1)CC2 (stereo unspecified)	–
CN1CC(=O)N(C2CCCNCC2)Cc2c(NCCc3ccccc3F)ncnc21 (stereo unspecified)	–
COCCN1C[C@H]2CN(C(=O)NCc3ccccc3)CCN2C1=O	–
CN1CCN(CCCNC(=O)c2cnn(-c3ccccc3)c2C2CCN(C(=O)OC(C)(C)C)CC2)CC1	–
COc1cccc(CSc2nc3cc(C(=O)NC4CCCC4)ccc3c(=O)n2Cc2ccccc2)c1	–
NC(=O)N1CCCC(C(=O)NCCc2nc(-c3ccccn3)no2)C1 (stereo unspecified)	–
COCCNC(=O)[C@@H]1CCC[C@@H](NCc2nccs2)CN(C)C(=O)C1	–
CC(=O)c1ccc(NC(=O)c2cc(C)nn2-c2ccccc2)cc1	–
CCNC(=O)N[C@H]1CC[C@]2(C)CCC([C@H](C)C(=O)NCc3ccccc3OC)[C@H](O)[C@H]2[C@@H]1C (stereo partly specified)	–
CN1Cc2cccn2CC1CNC(=O)Cc1ccccc1 (stereo unspecified)	–
Cc1ncccc1C(=O)N1CCn2c(nnc2[C@@H]2C[C@@H](O)CN2Cc2ccccc2)C1	–
CC(=O)Nc1cccc(-c2cc(C(=O)NCc3c(C)cc(C)[nH]c3=O)c3c(c2)N(C(C)C)CCO3)c1	1.78µM
O=C(C1CCCC1)N1CCc2nc(-c3ccccc3)nc(-c3ccc(Cl)cc3)c2C1	4µM
Cc1ccc(NC(=O)CC2Nc3cc(C)c(C)cc3NC2=O)c(C)c1 (stereo unspecified)	3.2µM
SMILES	Pf Dd2 inh
Cc1nn2c(c1-c1ccccc1OCc1ccccc1)N(Cc1cccc(O)c1)CCC2	2.24µM
C[C@@H](NC(=O)C1CCCCC1)c1c(-c2ccc(F)cc2)noc1C(=O)O	–
O=C(NCC1CC1)c1cccc(OC2CN(Cc3ccc(F)cc3Cl)C2)c1	11µM
CC1=C[C@@H](CNCCN(C)C)[C@H](C(C)C)C[C@H]1Cc1nnc(C)o1	–
CC(C)NC(=O)C1CN(Cc2ccccc2)C(=O)N1 (stereo unspecified)	–
Cc1cc(C)n(CC(=O)N2CC(N(C)Cc3cccnc3)C2)n1	–
O=C(Nc1ccc(F)cc1Cl)C1CCN(c2ncnc3c2nc2n3CCCCC2)CC1	2.8µM
COc1ccc(CN2CCC(C3CCN(S(C)(=O)=O)CC3)C2)cc1C (stereo unspecified)	–
O=C(c1n[nH]c2c1CCCC2)N1CCCC2(C1)Nc1cccnc1NC2=NC1CCCC1 (stereo unspecified)	–[5.79 µM]
COc1ccc(C2Cn3nnc(-c4noc(CC5CCCCC5)n4)c3CO2)cc1 (stereo unspecified)	–
CN1C(=O)c2cccn2CC1CNS(=O)(=O)c1ccc(F)cc1 (stereo unspecified)	–
CCN(Cc1c(O)cccc1OC)CC1CCN(CCc2ccccc2C)CC1	15.8µM
OC1(CNCCc2nc(-c3cccnc3)n[nH]2)CNCCOC1 (stereo unspecified)	–
NC(=O)CNC(=O)C1=C[C@@H](NC(=O)c2ccc(F)c(Cl)c2)[C@@H](O)[C@H](O)C1	–
COc1ccc(CN2CCC3(C2)C(=O)N(c2ccccc2)c2ccccc23)cc1 (stereo unspecified)	8.9µM
COc1ccc(C)cc1NC(=O)N1CCCC2(C1)Nc1cccnc1NC2=NC1CCCC1 (stereo unspecified)	1.3µM
CCOCC(=O)N[C@H]1CN(Cc2nc(C)c(C)n2C)C[C@@H]1C(C)C	–
COC(=O)c1ccc2nc(C[C@@H]3C[C@@H](C(C)C)[C@H](CNC(=O)N4CCOCC4)C=C3C)[nH]c2c1	13µM
CCc1cn[nH]c1C1CCCN(C(=O)c2oc3cc(C)ccc3c2C)C1 (stereo unspecified)	–
COc1ncccc1-c1cccc(CCOc2cnc3c(ccn3CC(=O)O)c2)c1	–
Cc1cccc(OCC(=O)N2CCC3(CC2)N(C)C(=O)CS3(=O)=O)c1	–
COc1cccc(-c2ccc(CN3CCCC(c4nc5ccc(C)cc5c(=O)[nH]4)C3)cc2)c1 (stereo unspecified)	7.9µM!
O=C([C@@H]1C[C@H](Oc2cccnc2)CN1C(=O)c1nccc2ccccc12)N1CCOCC1	–
O=C(c1cccc2[nH]ccc12)N1CCC2(CC1)N=C(c1ccc(Cl)cc1)NO2	–
CN(C)CCC(=O)N1Cc2ccccc2CC2(CCCN2C)C1 (stereo unspecified)	–
Cc1cccc(CSc2nc3c([nH]c4ccccc43)c(=O)n2C)c1	–
c1ccc(CC2=NOC3(CCN(CC4CCCCC4)CC3)C2)cc1	3.55µM

Screening results (PubChem BioAssay)
